Measured values taken from PubChem BioAssay.
Calls of active or inactive are those of the source.

Columns and labels:
[1] = optical density shifts of acrAB sulA E. coli – strain DRC41, OD650, 48 h, E. coli filamentation inducer project, primary screen (AID 1152); details: higher = more signal, called active from +8 up or from −8 down;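 also: E. coli MC1000 strain DRC41 lacking acrAB efflux pump and sulA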
[2] = probe aLefty1 binding on compound microarray – biochemical, small-molecule microarray, 635/667 nm fluorescence, primary screen (AID 1153); details: higher = more signal;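 also: score merges spot fluorescence with signal-to-noise ratio from the scanned slide images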
[3] = plasmodial surface anion channel blockers, osmotic lysis – cell-based, P. falciparum Indochina, OD700, 1 h, primary screen (AID 1154); details: P. falciparum Indochina infected RBC osmotic lysis, higher = more signal, called active from +8 up or from −8 down
[4] = plasmodial surface anion channel blockers, osmotic lysis – cell-based, P. falciparum Indochina, OD700, 2 h, primary screen (AID 1155);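 also: lysis reports solute entry through the parasite surface anion channel PSAC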; details: P. falciparum Indochina infected erythrocytes, higher = more signal, called active from +8 up or from −8 down
[5] = changes in parasitized red cell lysis, either direction – P. falciparum Indochina, OD700, 3 h, PSAC antagonist project, primary screen (AID 1156); details: P. falciparum-infected erythrocytes, osmotic lysis, higher = more signal, called active from +8 up or from −8 down
[6] = plasmodial surface anion channel blockers, osmotic lysis – cell-based, P. falciparum Indochina, OD700, 18 h, primary screen (AID 1157); details: P. falciparum Indochina infected erythrocytes, osmotic lysis OD700, 18 h; higher = more signal, called active from +8 up or from −8 down
[7] = S6 kinase pathway phospho-S6 level changes – cell-based, A549, cytoblot, luminescence, serum-stimulated, primary screen (AID 1158); details: 5 h, higher = more signal;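 also: serum-stimulated A549 lung adenocarcinoma cells; signal is phosphorylated S6 detected by cytoblot immunostaining with HRP secondary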
[8] = target: NADPH oxidase 2 (Homo sapiens) (UniProt P04839); assay: compounds shifting NOX2 Amplex Red fluorescence – cell-based, HEK293-NOX2, PMA-stimulated, NOX inhibitor project, primary screen (AID 1159); details: 45 min, higher = more signal, called active from +8 up or from −8 down; also: test concentration not given here
NADPH oxidase 2 (Homo sapiens), sequence (P04839 whole entry, looked up): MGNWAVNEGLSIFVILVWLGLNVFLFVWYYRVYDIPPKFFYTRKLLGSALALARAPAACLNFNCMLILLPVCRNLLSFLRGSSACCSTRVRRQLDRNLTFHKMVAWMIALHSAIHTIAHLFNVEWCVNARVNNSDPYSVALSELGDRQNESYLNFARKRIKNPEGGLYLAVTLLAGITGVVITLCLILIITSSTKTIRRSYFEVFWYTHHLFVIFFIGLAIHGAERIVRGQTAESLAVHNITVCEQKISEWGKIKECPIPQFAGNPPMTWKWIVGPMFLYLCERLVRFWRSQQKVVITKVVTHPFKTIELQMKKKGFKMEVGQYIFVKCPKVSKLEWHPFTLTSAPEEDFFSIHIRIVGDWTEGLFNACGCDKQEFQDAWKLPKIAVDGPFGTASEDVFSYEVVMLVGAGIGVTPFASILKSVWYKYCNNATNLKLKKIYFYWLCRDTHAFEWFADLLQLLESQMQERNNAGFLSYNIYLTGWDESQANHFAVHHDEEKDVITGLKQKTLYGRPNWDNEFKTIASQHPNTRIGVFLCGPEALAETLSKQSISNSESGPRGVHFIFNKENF

[9] = target: NADPH oxidase 4 (Homo sapiens) (UniProt Q9NPH5); assay: compounds shifting NOX4 Amplex Red fluorescence – cell-based, HEK293-NOX4, tetracycline-induced, NOX inhibitor project, primary screen (AID 1160); details: HEK293-NOX4, Amplex Red H2O2 fluorescence, 45 min; higher = more signal, called active from +8 up or from −8 down
NADPH oxidase 4 (Homo sapiens), sequence (Q9NPH5 whole entry, looked up): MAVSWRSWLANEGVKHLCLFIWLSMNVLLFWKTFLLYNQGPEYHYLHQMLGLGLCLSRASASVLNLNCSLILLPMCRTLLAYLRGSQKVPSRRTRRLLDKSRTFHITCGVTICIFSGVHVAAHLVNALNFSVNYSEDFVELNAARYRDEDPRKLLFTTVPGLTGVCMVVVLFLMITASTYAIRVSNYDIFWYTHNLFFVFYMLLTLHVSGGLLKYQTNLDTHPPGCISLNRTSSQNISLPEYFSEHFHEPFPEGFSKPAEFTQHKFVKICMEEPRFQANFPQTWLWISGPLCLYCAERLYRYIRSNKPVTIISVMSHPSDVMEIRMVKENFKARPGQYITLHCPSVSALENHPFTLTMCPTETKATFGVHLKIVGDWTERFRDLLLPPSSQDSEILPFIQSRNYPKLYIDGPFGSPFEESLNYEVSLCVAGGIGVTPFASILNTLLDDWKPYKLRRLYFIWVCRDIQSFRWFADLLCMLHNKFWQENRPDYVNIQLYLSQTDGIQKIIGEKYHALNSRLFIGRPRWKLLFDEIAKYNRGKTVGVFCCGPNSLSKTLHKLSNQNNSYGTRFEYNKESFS

[10] = target: NADPH oxidase 5 (Homo sapiens) (UniProt Q96PH1); assay: compounds shifting NOX5 Amplex Red fluorescence – cell-based, HEK293-NOX5, NOX inhibitor project, primary screen (AID 1161); details: HEK293-NOX5, ionomycin, 45 min, higher = more signal
NADPH oxidase 5 (Homo sapiens), sequence (Q96PH1 whole entry, looked up): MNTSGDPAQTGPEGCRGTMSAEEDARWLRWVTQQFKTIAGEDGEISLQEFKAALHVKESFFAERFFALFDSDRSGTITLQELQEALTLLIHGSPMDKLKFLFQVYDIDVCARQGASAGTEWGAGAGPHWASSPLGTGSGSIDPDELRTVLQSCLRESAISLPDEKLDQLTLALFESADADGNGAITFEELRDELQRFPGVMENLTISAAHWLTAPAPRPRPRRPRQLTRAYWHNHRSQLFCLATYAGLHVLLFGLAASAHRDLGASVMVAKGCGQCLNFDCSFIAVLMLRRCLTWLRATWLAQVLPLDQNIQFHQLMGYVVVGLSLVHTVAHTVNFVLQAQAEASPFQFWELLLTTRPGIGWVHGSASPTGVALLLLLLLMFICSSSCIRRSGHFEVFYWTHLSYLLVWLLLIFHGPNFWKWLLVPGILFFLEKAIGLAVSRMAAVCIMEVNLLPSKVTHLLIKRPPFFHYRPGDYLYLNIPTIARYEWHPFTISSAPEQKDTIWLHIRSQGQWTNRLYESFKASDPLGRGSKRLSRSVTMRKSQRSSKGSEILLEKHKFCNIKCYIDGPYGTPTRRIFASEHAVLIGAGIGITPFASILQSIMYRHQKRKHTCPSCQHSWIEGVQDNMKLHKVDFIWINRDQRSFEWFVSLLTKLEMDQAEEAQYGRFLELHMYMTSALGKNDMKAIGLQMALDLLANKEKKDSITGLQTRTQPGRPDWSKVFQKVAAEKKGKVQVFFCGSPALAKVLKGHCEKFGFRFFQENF

[11] = compound effects on lung adenocarcinoma cell viability – A549, calcein-AM fluorescence, 48 h, basal, profiling panel (AID 1162); details: higher = more signal; also: test concentration not given here
[12] = compound effects on differentiated 3T3-L1 adipocyte viability – cell-based, 3T3-L1 adipocytes, calcein-AM fluorescence, 48 h, basal, profiling panel (AID 1163); details: 3T3-L1 adipocytes viability, higher = more signal; also: test concentration not given here
[13] = compound effects on hepatocellular carcinoma cell viability – HepG2, calcein-AM fluorescence, 48 h, basal, profiling panel (AID 1164); details: higher = more signal; also: test concentration not given here
[14] = compound effects on multiple myeloma cell viability – MM1S, calcein-AM fluorescence, 48 h, basal, profiling panel (AID 1165); details: higher = more signal;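 also: viability of MM1S multiple myeloma cells under basal unstimulated conditions; test concentration not given here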
[15] = calcein-AM signal in unstimulated myeloma cells – cell-based, calcein-AM fluorescence, 48 h, PK04 Diversity Set, profiling panel (AID 1166); details: RPMI8226 myeloma viability, higher = more signal;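 also: cells grown under basal conditions without added stimulus; test concentration not given here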
[16] = JC-1 mitochondrial signal, unstimulated HepG2 cells – cell-based, JC-1 fluorescence, 24 h, 100 nL compound, profiling panel (AID 1167); details: HepG2 mitochondrial potential, higher = more signal; also: test concentration not given here
[17] = JC-1 mitochondrial signal, unstimulated adipocytes – cell-based, JC-1 fluorescence, 3T3-L1 adipocytes, 24 h, 100 nL compound, profiling panel (AID 1168); details: JC-1 mitochondrial fluorescence, higher = more signal, called active from +8 up or from −8 down; also: test concentration not given here
[18] = JC-1 mitochondrial signal, unstimulated myeloma cells – cell-based, JC-1 fluorescence, RPMI8226, 24 h, 100 nL compound, profiling panel (AID 1169); details: JC-1 mitochondrial potential fluorescence, higher = more signal; also: test concentration not given here
[19] = JC-1 mitochondrial signal, unstimulated MM1S myeloma – cell-based, JC-1 fluorescence, 24 h, 100 nL compound, profiling panel (AID 1170); details: MM1S mitochondrial potential, higher = more signal; also: test concentration not given here
[20] = resazurin metabolic signal in A549 cells – cell-based, resazurin fluorescence, 24 h, PK04 Diversity Set, profiling panel (AID 1171); details: A549 viability, higher = more signal, called active from +8 up or from −8 down; also: test concentration not given here

| Structure (SMILES) | z-score [1] | composite z-score [2] | z-score [3] | z-score [4] | z-score [5] | z-score [6] | z-score [7] | z-score [8] | z-score [9] | z-score [10] | z-score [11] | z-score [12] | z-score [13] | z-score [14] | z-score [15] | z-score [16] | z-score [17] | z-score [18] | z-score [19] | z-score [20] |
| --- | --- | --- | --- | --- | --- | --- | --- | --- | --- | --- | --- | --- | --- | --- | --- | --- | --- | --- | --- | --- |
| CCOC(=O)[C@H](Cc1ccccc1)NC(=O)CCC1CC(OC(=O)NCCc2ccc(F)cc2)CC2(CCCC(COC(=O)NCc3cccc(C(F)(F)F)c3)O2)O1 (stereo not given in full) | 0.048 (inactive) | 0.0834 | -1.14 (inactive) | 0.277 (inactive) | -0.017 (inactive) | 0.344 (inactive) | -0.354 | 0.575 (inactive) | 0.488 (inactive) | 0.837 | -0.754 | 0.15 | -0.875 | -0.0822 | -1.82 | 0.502 | -0.306 (inactive) | 0.562 | 0.464 | 1.39 (inactive) |
| CC1(C)O[C@H]2OC([C@H](O)CON3C(=O)c4ccccc4C3=O)[C@H](O)[C@H]2O1 (stereo not given in full) | 0.336 (inactive) | -0.352 | -0.36 (inactive) | -0.215 (inactive) | -0.356 (inactive) | -0.266 (inactive) | -0.339 | 0.821 (inactive) | 0.146 (inactive) | 0.145 | 0.23 | 0.0217 | 0.0029 | -0.963 | -0.486 | -0.249 | -0.143 (inactive) | -0.484 | 0.658 | 0.368 (inactive) |
| O=C1[C@H]2[C@H]3[C@H](O)[C@H](O)CC(=NOC[C@@H](O)COCc4ccco4)[C@@H]3CC[C@H]2C(=O)N1Cc1ccc2c(c1)OCO2 | 1.56 (inactive) | -0.0984 | 30 (active) | 4.77 (inactive) | 0.826 (inactive) | 1.01 (inactive) | 0.236 | -2.68 (inactive) | 0.499 (inactive) | 0.351 | 0.751 | 0.0548 | 0.579 | 0.477 | 0.677 | 1.07 | 0.231 (inactive) | 0.727 | -1.18 | 0.178 (inactive) |
| CON=C(C)CCN1CCCc2nc(C)c(C)cc21 | -2.33 (inactive) | -0.0601 | 1.03 (inactive) | 0.498 (inactive) | 0.619 (inactive) | 0.49 (inactive) | -0.621 | -1.52 (inactive) | -1.06 (inactive) | -0.493 | 0.604 | 0.542 | 0.926 | -1.56 | -0.0679 | 0.791 | -0.195 (inactive) | 0.538 | 0.11 | 0.161 (inactive) |
| COC(=O)[C@H](C)NC(=O)CCC1CC(OC(=O)NCc2cccc3ccccc23)CC2(CCCC(COC(=O)NCCOc3ccccc3)O2)O1 (stereo not given in full) | -0.677 (inactive) | -0.186 | 7.46 (inactive) | 0.622 (inactive) | -0.363 (inactive) | 0.346 (inactive) | 0.152 | 0.00289 (inactive) | -0.292 (inactive) | -0.19 | -0.13 | 0.151 | -1.24 | -3.37 | -3.01 | -0.234 | -0.198 (inactive) | -0.458 | -0.463 | 1.33 (inactive) |
| Cc1ccc(S(=O)(=O)N[C@@H]2COC(=O)CC=C[C@@H](C)[C@H](NS(=O)(=O)c3ccc(C)cc3)COC(=O)[C@H](C)NC(=O)CC=C[C@H]2C)cc1 | 0.328 (inactive) | -0.147 | -0.434 (inactive) | -0.159 (inactive) | -0.207 (inactive) | 0.106 (inactive) | 0.378 | -6.49 (inactive) | 0.375 (inactive) | -0.545 | 0.697 | -0.0454 | 0.428 | -0.987 | 0.158 | 0.209 | 0.099 (inactive) | 0.389 | 1.03 | -0.395 (inactive) |
| CC(=O)OC[C@H]1O[C@H](CC=NO[C@H](C)c2cn([C@@H]3COC[C@H]3O)nn2)C=C[C@@H]1OC(C)=O | -0.676 (inactive) | -0.27 | -0.279 (inactive) | -1.7 (inactive) | -0.115 (inactive) | -1.7 (inactive) | 1.22 | -1.01 (inactive) | 0.127 (inactive) | 0.0052 | 0.674 | 0.062 | 0.631 | 0.621 | 0.479 | 0.00468 | 1.13 (inactive) | 0.418 | -0.466 | -0.145 (inactive) |
| CC(C)[C@@H](OCc1ccccc1)[C@H](C)C=NO[C@H](C)c1cn([C@@H]2COC[C@H]2O)nn1 | 0.112 (inactive) | -0.111 | 0.551 (inactive) | -0.119 (inactive) | -0.541 (inactive) | 0.172 (inactive) | -0.995 | 0.542 (inactive) | 0.827 (inactive) | 0.704 | 0.569 | -0.478 | -0.0131 | 0.0238 | -0.0081 | -0.479 | -0.98 (inactive) | 0.608 | -0.601 | -0.516 (inactive) |
| COC(=O)[C@H](C)NC(=O)CCC1CC(OC(=O)NCCc2ccc(F)cc2)CC2(CCCC(COC(=O)NCC3CCCCC3)O2)O1 (stereo not given in full) | -0.56 (inactive) | -0.0464 | 0.731 (inactive) | -0.391 (inactive) | 0.701 (inactive) | -0.957 (inactive) | 1.77 | -0.763 (inactive) | -1.47 (inactive) | -1.68 | -0.111 | 0.851 | -1.36 | -0.574 | -1.85 | -0.717 | 0.497 (inactive) | 0.785 | -0.771 | 0.541 (inactive) |
